{"source": "the supplement of paper PMC6555819"}
{"system": "FXR:RXRa (NR concentration 270 nM, RXRa partner concentration 90 nM)", "assay": "PBM binding z-score (relative to random genomic background probes); higher = stronger binding; sequences stand for … in GC…GCGATTGACAGCGTAGAATGAAGG", "in_short": "(§1)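 Probes were double-stranded and carried 34-nt variable regions with direct-repeat seeds, single-nucleotide variants, half-site ablations and random human genomic background sequences, printed on custom Agilent 4×180K protein-binding microarrays. Arrays were incubated 1 h with ligand-free nuclear receptor dimers in PBS pH 7.4, 2% milk, 0.02% Triton X-100, 1 mM DTT, 0.2 mg/mL BSA and 0.4 mg/ml salmon testes DNA. Antibodies against each partner (one per run) detected binding, and scanned fluorescence was regression-normalized. Binding z-scores use the random background probes as reference.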"}
{"sequence": "ATCTCTAGGTAAGACTCAGTTCATTGAAGAACGC", "PBM binding z-score": 0.66}
{"sequence": "CCTTACGGGTGAAGGTTATAGCACGGGTGGTACG", "PBM binding z-score": 0.149}
{"sequence": "ACCTCTAGGTAAAAGTTCAGTGAATCCCGAGGAT", "PBM binding z-score": 0.332}
{"sequence": "CGTCAAAGTTCAACTAAGGTGACGTAAAGCACGC", "PBM binding z-score": 7.03}
{"sequence": "CATACTGGGCCATCAGGTCATTGATATCAACGTT", "PBM binding z-score": 1.86}
{"sequence": "CCGACTGGGGCATAAGGTTACAATAAGCCAGCCC", "PBM binding z-score": 0.415}
{"sequence": "CGAACTAGGTCAGAACAGGACAGTGCAGGATGAT", "PBM binding z-score": 1.66}
{"sequence": "CAAACTTGGTCAAAGGTCAAAGTCGAGCCAACCA", "PBM binding z-score": 6.18}
{"sequence": "TCATATAGGCAAATGCTAGGTGAAAGTCCGATCT", "PBM binding z-score": 0.729}
{"sequence": "ATCTCTATGTAAAGATAGTTCAGTGAATGCAAAT", "PBM binding z-score": -0.132}
{"sequence": "GTACCAAGGAGAATAGGTCGTTGATGAGTAGGCG", "PBM binding z-score": -0.287}
{"sequence": "TATACAGGGCCAAAGGCCAGAGTACGAATGTCGA", "PBM binding z-score": 0.18}
{"sequence": "GCTGCTAGGTCAGGTTGCTCAGCTAACGGGTACG", "PBM binding z-score": 1.19}
{"sequence": "AGTCAAAGTTCAGGGCGAGGTAACGTAAAGCACG", "PBM binding z-score": 4.49}
{"sequence": "ACCTACGGGTCAACGAGGTTATAGCACGCGTATA", "PBM binding z-score": 6.4}
{"sequence": "TCTGCTAAGTCAGTTGGTCAGCTAACGAGCTGCC", "PBM binding z-score": -0.309}
{"sequence": "TATCCTAGGTCATGGGCCAGTATACCACGCGAAC", "PBM binding z-score": 5}
{"system": "LXRa:RXRa (NR concentration 270 nM, RXRa partner concentration 90 nM)", "assay": "PBM binding z-score (relative to random genomic background probes); higher = stronger binding; sequences stand for … in GC…GCGATTGACAGCGTAGAATGAAGG", "in_short": "as §1"}
{"sequence": "TCATCTAGGTAATACAGGTGAAAGTCGGCATCTA", "PBM binding z-score": 0.831}
{"sequence": "CGTCCAAGGTCAGAAGGTCAGTGAAAGCGACGTG", "PBM binding z-score": 4.43}
{"sequence": "CATACAGGGTCAGCTAAGCCAGAGTAGGGACGGC", "PBM binding z-score": 2.89}
{"sequence": "TATACAGGGTCAGAGGCCAGAGTACGAATGTCGA", "PBM binding z-score": 3.96}
{"sequence": "GGATCGAGGGCATTCGAGTTGATAGCATGGCGAT", "PBM binding z-score": 1.56}
{"sequence": "ACTAGTTGGTCAGCTGTGGTCACACACAATTCGG", "PBM binding z-score": -0.0982}
{"sequence": "TCGAGTAGGTTAGGGGCACTCAGAATGGCGTCGA", "PBM binding z-score": -0.0493}
{"sequence": "CCTAGAAGGCCAATCTGGGTCACTCAAGGCTTGA", "PBM binding z-score": 3.1}
{"sequence": "ACTTACGAGTCAACGAGGTTATAGCACGCGTATA", "PBM binding z-score": 1.12}
{"sequence": "TAGCCTAGGTCATGGGCTAGTATACCACGCGAAC", "PBM binding z-score": 3.22}
{"sequence": "TCTGCTAGGTCAACGATGGTCATCTAATCTGCTA", "PBM binding z-score": 3.34}
{"sequence": "TCTATTAGCTGATTAGGGCAACCGAAACAGCGGA", "PBM binding z-score": -0.201}
{"sequence": "CTCGAAAGGTGGGTTGAGGTGAGTATACGGATAA", "PBM binding z-score": 0.397}
{"sequence": "CGTCCAAGGTCATAGGAAGTCAGTGAAGACAGAT", "PBM binding z-score": 5.5}
{"sequence": "ATCTATAGGTAACAAGTTCAGTGAAAGAGAGGAC", "PBM binding z-score": 1.11}
{"sequence": "TCGTGTAGATCAAGCAGGTTAAGAAAGCCTGAGT", "PBM binding z-score": 0.107}
{"sequence": "CCTGGGAGGACAACAGGAGGTCAGAGCTGCCAGA", "PBM binding z-score": 2.1}
{"sequence": "AGAATGAGGGTATACGTAGATCAGGGAAGAAAGT", "PBM binding z-score": 0.0157}
{"sequence": "AATACAGGGTCACTAGGCTAGAGTAGGTACGAAT", "PBM binding z-score": 5.05}
{"sequence": "TCGAGTAGGTTACTAATGGGGCATTCAGCTTTCT", "PBM binding z-score": 2.4}
{"sequence": "GTACCAACGTGAATAGGTCGTTGATGAGTAGGCG", "PBM binding z-score": -0.216}
{"sequence": "CCTACTGGGCCATCAGGTTATTGATATCAACGTT", "PBM binding z-score": -0.156}
{"sequence": "ATCTCTAGGTAAGACTCAGTTCATTGAAGAACGC", "PBM binding z-score": 1.1}
{"sequence": "CCTTACGGGTGAAGGTTATAGCACGGGTGGTACG", "PBM binding z-score": 0.504}
{"sequence": "ACCTCTAGGTAAAAGTTCAGTGAATCCCGAGGAT", "PBM binding z-score": 0.842}
{"sequence": "CGTCAAAGTTCAACTAAGGTGACGTAAAGCACGC", "PBM binding z-score": 6.44}
{"sequence": "CATACTGGGCCATCAGGTCATTGATATCAACGTT", "PBM binding z-score": 1.46}
{"sequence": "CCGACTGGGGCATAAGGTTACAATAAGCCAGCCC", "PBM binding z-score": 1.46}
{"sequence": "CGAACTAGGTCAGAACAGGACAGTGCAGGATGAT", "PBM binding z-score": 0.725}
{"sequence": "CAAACTTGGTCAAAGGTCAAAGTCGAGCCAACCA", "PBM binding z-score": 6.18}
{"sequence": "TCATATAGGCAAATGCTAGGTGAAAGTCCGATCT", "PBM binding z-score": 0.526}
{"sequence": "ATCTCTATGTAAAGATAGTTCAGTGAATGCAAAT", "PBM binding z-score": 0.583}
{"sequence": "GTACCAAGGAGAATAGGTCGTTGATGAGTAGGCG", "PBM binding z-score": -0.0565}
{"sequence": "TATACAGGGCCAAAGGCCAGAGTACGAATGTCGA", "PBM binding z-score": 0.14}
{"sequence": "GCTGCTAGGTCAGGTTGCTCAGCTAACGGGTACG", "PBM binding z-score": 0.603}
{"sequence": "AGTCAAAGTTCAGGGCGAGGTAACGTAAAGCACG", "PBM binding z-score": 4.03}
{"sequence": "ACCTACGGGTCAACGAGGTTATAGCACGCGTATA", "PBM binding z-score": 4.83}
{"sequence": "TCTGCTAAGTCAGTTGGTCAGCTAACGAGCTGCC", "PBM binding z-score": -0.429}
{"sequence": "TATCCTAGGTCATGGGCCAGTATACCACGCGAAC", "PBM binding z-score": 5.58}
{"system": "LXRa homodimer (NR concentration 270 nM)", "assay": "PBM binding z-score (relative to random genomic background probes); higher = stronger binding; sequences stand for … in GC…GCGATTGACAGCGTAGAATGAAGG", "in_short": "as §1"}
{"sequence": "TCATCTAGGTAATACAGGTGAAAGTCGGCATCTA", "PBM binding z-score": 0.409}
{"sequence": "CGTCCAAGGTCAGAAGGTCAGTGAAAGCGACGTG", "PBM binding z-score": 0.719}
{"sequence": "CATACAGGGTCAGCTAAGCCAGAGTAGGGACGGC", "PBM binding z-score": 0.0357}
{"sequence": "TATACAGGGTCAGAGGCCAGAGTACGAATGTCGA", "PBM binding z-score": 0.791}
{"sequence": "GGATCGAGGGCATTCGAGTTGATAGCATGGCGAT", "PBM binding z-score": -0.155}
{"sequence": "ACTAGTTGGTCAGCTGTGGTCACACACAATTCGG", "PBM binding z-score": -0.159}
{"sequence": "TCGAGTAGGTTAGGGGCACTCAGAATGGCGTCGA", "PBM binding z-score": -0.34}
{"sequence": "CCTAGAAGGCCAATCTGGGTCACTCAAGGCTTGA", "PBM binding z-score": -0.29}
{"sequence": "ACTTACGAGTCAACGAGGTTATAGCACGCGTATA", "PBM binding z-score": 0.413}
{"sequence": "TAGCCTAGGTCATGGGCTAGTATACCACGCGAAC", "PBM binding z-score": -0.104}
{"sequence": "TCTGCTAGGTCAACGATGGTCATCTAATCTGCTA", "PBM binding z-score": 0.105}
{"sequence": "TCTATTAGCTGATTAGGGCAACCGAAACAGCGGA", "PBM binding z-score": -0.333}
{"sequence": "CTCGAAAGGTGGGTTGAGGTGAGTATACGGATAA", "PBM binding z-score": 0.00532}
{"sequence": "CGTCCAAGGTCATAGGAAGTCAGTGAAGACAGAT", "PBM binding z-score": 1.21}
{"sequence": "ATCTATAGGTAACAAGTTCAGTGAAAGAGAGGAC", "PBM binding z-score": 0.709}
{"sequence": "TCGTGTAGATCAAGCAGGTTAAGAAAGCCTGAGT", "PBM binding z-score": -0.392}
{"sequence": "CCTGGGAGGACAACAGGAGGTCAGAGCTGCCAGA", "PBM binding z-score": 2.07}
{"sequence": "AGAATGAGGGTATACGTAGATCAGGGAAGAAAGT", "PBM binding z-score": -0.0552}
{"sequence": "AATACAGGGTCACTAGGCTAGAGTAGGTACGAAT", "PBM binding z-score": 0.889}
{"sequence": "TCGAGTAGGTTACTAATGGGGCATTCAGCTTTCT", "PBM binding z-score": -0.454}
{"sequence": "GTACCAACGTGAATAGGTCGTTGATGAGTAGGCG", "PBM binding z-score": -0.491}
{"sequence": "CCTACTGGGCCATCAGGTTATTGATATCAACGTT", "PBM binding z-score": 0.178}
{"sequence": "ATCTCTAGGTAAGACTCAGTTCATTGAAGAACGC", "PBM binding z-score": 1.32}
{"sequence": "CCTTACGGGTGAAGGTTATAGCACGGGTGGTACG", "PBM binding z-score": -0.127}
{"sequence": "ACCTCTAGGTAAAAGTTCAGTGAATCCCGAGGAT", "PBM binding z-score": 0.847}
{"sequence": "CGTCAAAGTTCAACTAAGGTGACGTAAAGCACGC", "PBM binding z-score": 4.17}
{"sequence": "CATACTGGGCCATCAGGTCATTGATATCAACGTT", "PBM binding z-score": 1.4}
{"sequence": "CCGACTGGGGCATAAGGTTACAATAAGCCAGCCC", "PBM binding z-score": -0.348}
{"sequence": "CGAACTAGGTCAGAACAGGACAGTGCAGGATGAT", "PBM binding z-score": -0.124}
{"sequence": "CAAACTTGGTCAAAGGTCAAAGTCGAGCCAACCA", "PBM binding z-score": 4.48}
{"sequence": "TCATATAGGCAAATGCTAGGTGAAAGTCCGATCT", "PBM binding z-score": -0.00307}
{"sequence": "ATCTCTATGTAAAGATAGTTCAGTGAATGCAAAT", "PBM binding z-score": 0.163}
{"sequence": "GTACCAAGGAGAATAGGTCGTTGATGAGTAGGCG", "PBM binding z-score": -0.284}
{"sequence": "TATACAGGGCCAAAGGCCAGAGTACGAATGTCGA", "PBM binding z-score": -0.21}
{"sequence": "GCTGCTAGGTCAGGTTGCTCAGCTAACGGGTACG", "PBM binding z-score": -0.362}
{"sequence": "AGTCAAAGTTCAGGGCGAGGTAACGTAAAGCACG", "PBM binding z-score": 1.39}
{"sequence": "ACCTACGGGTCAACGAGGTTATAGCACGCGTATA", "PBM binding z-score": 0.64}
{"sequence": "TCTGCTAAGTCAGTTGGTCAGCTAACGAGCTGCC", "PBM binding z-score": -0.729}
{"sequence": "TATCCTAGGTCATGGGCCAGTATACCACGCGAAC", "PBM binding z-score": 3.83}
